Measurements: PubChem BioAssay (NCI)
This is part of a sample that, as a whole, favours compounds with a hit. Of some 79,000 tested, about 15% had one in any assay. Active and inactive are the calls of the source. Cut-off read from the data, not from the text of the source: active = growth inhibition above about 70%; inactive = the rest.

Tests used:
[1] = NCI Yeast Anticancer Drug Screen. Data for the rad50 strain (AID 155);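 note: 0% = growth of vehicle-only cultures of the same strain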; conditions: S. cerevisiae rad50 strain growth inhibition; at 50.0 µM; stronger effect = higher value
Outline: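 Readout: growth inhibition relative to vehicle-treated cultures. Compound exposure was carried out in a genetically defined yeast strain deficient in DNA damage repair.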

[2] = NCI Yeast Anticancer Drug Screen. Data for the mec2-1 strain (AID 157); conditions: S. cerevisiae mec2-1 strain, at 50.0 µM, stronger effect = higher value
Outline: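 mec2-1 yeast strain, carrying an alteration in DNA damage repair or cell cycle control, was exposed to compounds; growth inhibition was measured relative to vehicle-treated controls.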

[3] = NCI Yeast Anticancer Drug Screen. Data for the sgs1 mgt1 strain (AID 161);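 note: 0% = growth of cultures given vehicle only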; conditions: S. cerevisiae sgs1 mgt1 strain, at 50.0 µM, stronger effect = higher value
Outline: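 Compounds are added to genetically altered yeast, and growth is compared with cultures given vehicle alone to give percent inhibition.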

[4] = NCI Yeast Anticancer Drug Screen. Data for the cln2 rad14 strain (AID 165);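 note: 0% = growth equal to vehicle treated cultures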; conditions: S. cerevisiae cln2 rad14 strain, at 50.0 µM, stronger effect = higher value
Outline: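 Yeast carrying cln2 and rad14 alterations (cell cycle control and DNA damage repair) were exposed to compounds. Growth inhibition was measured against vehicle-treated controls.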

[5] = NCI Yeast Anticancer Drug Screen. Data for the bub3 strain (AID 167); conditions: S. cerevisiae bub3 mutant strain, at 50.0 µM, stronger effect = higher value
Outline: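 Readout: yeast growth inhibition, expressed relative to vehicle-only wells. The test organism is a mutant strain from a panel with lesions in DNA repair or checkpoint genes.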

[6] = NCI Yeast Anticancer Drug Screen. Data for the mlh1 rad18 strain (AID 175); conditions: S. cerevisiae mlh1 rad18 strain growth inhibition; at 50.0 µM; stronger effect = higher value
Outline: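 Growth inhibition of the yeast strain was measured after compound exposure and expressed relative to vehicle-treated controls. The strain carries defined defects in DNA damage repair.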

Measured: growth inhibition

CCN(CC)CCC(=O)Nc1cc(OC)cc2cccnc12
inactive: [1] 10.7% | [2] 10.5% | [3] 6.25% | [4] -21.1% | [5] -19.4% | [6] -8.1%

O=C(C1=Cc2ccccc2OC1)N1CCN(c2ccccc2Cl)CC1
inactive: [1] 12.3% | [2] 20.2% | [3] 34.6% | [4] 24.4% | [5] 38% | [6] 40.1%

CN1C(=O)Cn2c(n[nH]c(=O)c2=O)-c2cc(Cl)ccc21
inactive: [1] -22.4% | [2] 12.3% | [3] 10.3% | [4] -36.5% | [5] 12.9% | [6] 6.2%

NC(C1SCCS1)C(O)C(O)C(O)CO (configuration not stated)
inactive: [1] -5.55% | [2] -27.6% | [3] -1.9% | [4] -3.7% | [5] 3.1% | [6] -3.95%

CN1N(c2ccccc2)C(=O)C2=NC=C(C#N)C(=N)C21C (configuration not stated)
inactive: [1] 14.9% | [2] 41% | [3] 24.6% | [4] 15.9% | [5] 19.5% | [6] 42.4%

CC(=NCCN(CCN=C(C)c1c(O)cc(C)oc1=O)CCN=C(C)c1c(O)cc(C)oc1=O)c1c(O)cc(C)oc1=O
inactive: [1] 22.4% | [2] -4.3% | [3] 1.8% | [4] 11.4% | [5] 6.3% | [6] 21.8%

C=CCCC1(C)OC(C)C(C)O1 (configuration not stated)
inactive: [1] 8.75% | [2] 3.65% | [3] -0.95% | [4] -33% | [5] -5.85% | [6] -4.9%

CCCCCCCCC(Nc1ccccc1)C(O)CCCCCCCC(=O)O (configuration not stated) (tested in a mixture with another compound)
inactive: [1] -0.1% | [2] 1.8% | [3] 7.5% | [4] -6.1% | [5] -7.35% | [6] 16.2%

Cc1nc(N)nc(C)c1Cl
inactive: [1] -2.15% | [2] 3.4% | [3] 3.85% | [4] 5.2% | [5] -5.9% | [6] -1.85%

O=[N+]([O-])c1ccccc1S(=O)(=O)c1ccccc1[N+](=O)[O-]
inactive: [1] -26.4% | [2] -9.45% | [3] -14.1% | [4] -10% | [5] -1.5% | [6] -21%

CC(=O)OC1CC1(Br)Br (configuration not stated)
inactive: [1] 6.3% | [2] -15.8% | [3] 18.6% | [4] -37.8% | [5] 6.5% | [6] 5.2%

CN(N=O)C(=O)NC(C=O)C(O)C(O)C(O)CO (configuration not stated)
inactive: [1] 5.25% | [2] -23.4% | [3] 28.4% | [4] 12.2% | [5] 0.4% | [6] 1.6%

CC(C)CNC(=O)/C=C/c1ccc2c(c1)OCO2
inactive: [1] 13.5% | [2] -19.1% | [3] -1.4% | [4] 3.4% | [5] 6.45% | [6] -15.1%

c1ccc(-c2nnc(-c3ccc4ccccc4c3)o2)cc1
inactive: [1] -0.1% | [2] -6.5% | [3] 1.1% | [4] -40% | [5] 13.4% | [6] -2%

c1ccc(-c2ccc(-c3nnc(-c4ccc(-c5ccccc5)cc4)o3)cc2)cc1
inactive: [1] -0.95% | [2] -10.4% | [3] 2.7% | [4] -35.6% | [5] -2.6% | [6] -3.1%

OCC(CCl)(CCl)CCl
inactive: [1] 31% | [2] 18.1% | [3] 10.8% | [4] 7.45% | [5] 18.2% | [6] 41%

Nc1nc2nc[n-]c2c(=O)[nH]1.[NH2-].[NH2-].[NH2-].[NH2-].[NH2-].[Ru+6]
inactive: [1] 20.6% | [2] 4.55% | [3] 4.9% | [4] 2.5% | [5] -5.8% | [6] -4.9%

Cc1ccc(S(=O)(=O)NC2CC3(C)CCC2C3(C)C)cc1 (configuration not stated)
inactive: [1] -0.6% | [2] -20.4% | [3] -5.55% | [4] -46.1% | [5] 14.8% | [6] -4.45%

O=C(N/N=C/c1ccccc1)C1CC1
inactive: [1] 9.35% | [2] -10.2% | [3] 10.2% | [4] 8% | [5] 9.35% | [6] 1.85%

ClC(Cl)(Cl)C(c1ccc(Br)cc1)c1ccc(Br)cc1
inactive: [1] -18.1% | [2] -29.5% | [3] 1.15% | [4] -43.3% | [5] 16.8% | [6] -0.25%

COc1ccc(C2=CSC3=NC(C)(C)CC(C)=NN23)cc1
inactive: [1] -16.8% | [2] -8.2% | [3] 7.35% | [4] 29.2% | [5] 9.25% | [6] -1.75%

Cc1ccc(S(=O)(=O)/N=C2\CCN(S(=O)(=O)c3ccccc3)N2S(=O)(=O)c2ccc(C)cc2)cc1
inactive: [1] 17.6% | [2] 15.5% | [3] 14.3% | [4] 9.85% | [5] 11.8% | [6] 46.5%

NC(=Nc1ccccc1)c1ccc(Cl)cc1
inactive: [1] 66.2% | [3] 45.4%
active: [2] 96.5% | [4] 97.2% | [5] 98.6% | [6] 87.7%

O=C1c2ccccc2C(=O)N1n1c(Cc2ccccc2)n[nH]c1=O
inactive: [1] -16.1% | [2] -28.2% | [3] -41.5% | [4] -10.8% | [5] -16.5% | [6] -16.2%

O=C1O[C@@H](c2ccccc2)C[C@@H]1CN1CCOCC1
inactive: [1] 24.4% | [2] 13.7% | [3] 22.7% | [4] 26.1% | [5] 3.15% | [6] 15.1%

O=C1OCCOCCOCCOCCOCCOCCOC(=O)c2cccc1n2
inactive: [1] 28.9% | [2] -0.7% | [3] 7% | [4] 13.3% | [5] -0.35% | [6] 9.6%

COC(=O)c1sc(N2CCCC2)nc1N
inactive: [1] -4.95% | [2] 9.95% | [3] 6.4% | [4] -1.3% | [5] 11.4% | [6] -1.85%

CCCCOCCOCCO
inactive: [1] -18.2% | [2] -21.6% | [3] -15.7% | [4] -14.7% | [5] 1.45% | [6] 1.5%

CO/C=C/c1cc2c(cc1Br)OCO2
inactive: [1] 10.9% | [2] 5.15% | [3] 25.4% | [4] 0.75% | [5] 11.4% | [6] 12.3%

O=C(O)Cn1ccc(=O)c2cc([N+](=O)[O-])ccc21
inactive: [1] 41% | [2] 15.4% | [3] -11.1% | [4] 12.7% | [5] 24.9% | [6] -49%

Nn1c(=S)[nH]nc(/C=C/c2ccc3c(c2)OCO3)c1=O
inactive: [1] 38.9% | [2] 20.1% | [3] 3.8% | [4] -19.1% | [5] 6.35% | [6] 15.6%

C/C(CCc1cccc([N+](=O)[O-])c1)=N\NC(N)=O
inactive: [1] -19.1% | [2] -10.5% | [3] -6.5% | [4] -1.95% | [5] 7.4% | [6] -29.5%

CC1C2(C)OCC(C#N)(C(=N)O2)C1(C#N)C#N (configuration not stated)
inactive: [1] 21.2% | [2] 12.2% | [3] -44.5% | [4] -18.3% | [5] -40% | [6] 3.65%

CCNCC(OC)C(COC)OC(=O)c1ccc([N+](=O)[O-])cc1 (configuration not stated)
inactive: [1] 15.1% | [2] -11.6% | [3] -7.65% | [4] -32.9% | [5] 20.4% | [6] 7.25%

N#CC1C(=O)NC(=S)NC1c1ccc(Cl)c(Cl)c1 (configuration not stated)
inactive: [1] -3.15% | [2] -16.9% | [3] -25.9% | [4] -19.6% | [5] -13.8% | [6] -5.25%

Clc1cc(Cl)cc(C=NC23CC4CC(CC(C4)C2)C3)c1
inactive: [1] -13.8% | [2] -31.2% | [3] -40.5% | [4] -20% | [5] -24.4% | [6] -11%

CCOC(=O)C1CC1C#N (configuration not stated)
inactive: [1] 3.4% | [2] -11.9% | [3] 9% | [4] 13.9% | [5] 9.95% | [6] 7.75%

CNC(=O)c1c(-c2ccc(F)cc2)noc1C
inactive: [1] -6.7% | [2] -10.5% | [3] 25.4% | [4] 9.05% | [5] 17.4% | [6] 10.1%

CC(=O)OCC1OC(n2cc(F)c(=O)[nH]c2=O)C(NC(=O)N(CCCl)N=O)C(OC(C)=O)C1OC(C)=O (configuration not stated)
inactive: [1] 2.4% | [2] -13.9% | [3] 12.8% | [4] 10.8% | [5] 0.9% | [6] -5.85%

Nc1c(I)cc([N+](=O)[O-])cc1I
inactive: [1] 32.8% | [2] 2.6% | [3] 18% | [4] -16.4% | [5] 25.9% | [6] 19.9%

Cn1ncc2c(=O)[nH]c(-c3ccccc3)nc21
inactive: [1] -0.75% | [2] -8.35% | [3] -5.9% | [4] 3.55% | [5] -3.05% | [6] -6.3%

COC(=O)[C@@H]1[C@H](OC(C)=O)CCC2[C@@]3(C[C@@H](c4ccoc4)O[C@@H]3OC)[C@H](C)CC[C@]21C(=O)OC (some centres not stated)
inactive: [1] -12.4% | [2] -5.1% | [3] -39% | [4] -8.7% | [5] -36.9% | [6] -37.5%
